Laboratory results taken from ChEMBL document CHEMBL1961873, “Compounds: GSK PKIS; Assays: Nanosyn kinase panel” (2012).

These molecules were tested against T1, Ephrin type-B receptor 4 (Homo sapiens) (UniProt P54760). Details: at 0.1 µM.
T1 sequence (whole entry): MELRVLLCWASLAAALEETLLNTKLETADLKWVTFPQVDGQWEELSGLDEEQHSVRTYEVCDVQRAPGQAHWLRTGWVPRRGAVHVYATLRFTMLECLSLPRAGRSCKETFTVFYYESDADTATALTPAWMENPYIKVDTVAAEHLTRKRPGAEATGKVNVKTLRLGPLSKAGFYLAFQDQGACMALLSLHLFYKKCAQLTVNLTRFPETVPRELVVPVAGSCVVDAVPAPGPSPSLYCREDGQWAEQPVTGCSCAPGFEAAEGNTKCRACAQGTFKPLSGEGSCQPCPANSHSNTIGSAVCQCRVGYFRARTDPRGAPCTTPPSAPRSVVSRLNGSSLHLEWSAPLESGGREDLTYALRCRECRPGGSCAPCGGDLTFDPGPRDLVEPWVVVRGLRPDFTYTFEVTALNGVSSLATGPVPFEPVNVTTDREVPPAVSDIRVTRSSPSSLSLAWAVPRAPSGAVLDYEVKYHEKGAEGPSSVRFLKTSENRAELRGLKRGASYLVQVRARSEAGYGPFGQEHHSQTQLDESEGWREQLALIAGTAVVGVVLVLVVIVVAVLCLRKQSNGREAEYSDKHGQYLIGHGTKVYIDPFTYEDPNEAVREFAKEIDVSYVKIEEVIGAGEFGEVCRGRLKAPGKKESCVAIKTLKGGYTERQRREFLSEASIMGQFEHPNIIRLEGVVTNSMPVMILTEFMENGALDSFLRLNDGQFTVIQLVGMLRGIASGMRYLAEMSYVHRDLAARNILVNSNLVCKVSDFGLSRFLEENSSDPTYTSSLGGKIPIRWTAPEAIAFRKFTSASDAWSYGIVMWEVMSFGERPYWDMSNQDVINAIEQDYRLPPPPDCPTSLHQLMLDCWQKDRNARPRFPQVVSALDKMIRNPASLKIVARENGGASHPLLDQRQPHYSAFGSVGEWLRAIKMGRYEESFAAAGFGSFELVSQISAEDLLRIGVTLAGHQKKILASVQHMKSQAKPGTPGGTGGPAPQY
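Further: each value is a mean percent inhibition.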

SMILES	inhibition [%]
C[C@@H](Oc1cc(-n2cnc3ccc(OCC4CCN(C)CC4)cc32)sc1C(N)=O)c1ccccc1C(F)(F)F	-1.38
Cc1cc(O)cc(C)c1/C=C/c1cncc(C(=O)N(C)C)c1	3.23
c1ccc(Nc2ncc(-c3ccccc3)o2)cc1	4.58
COc1ccc(-c2nn3ncccc3c2-c2ccnc(Nc3cccc(C(F)(F)F)c3)n2)cc1	0.66
Cc1ccc(NC(=O)CC2CC2)cc1-c1ccc(C(=O)NCC2CC2)cc1	0.66
COC(=O)c1ccc2c(c1)C(=Cc1cc(Br)c(O)c(Br)c1)C(=O)N2	2.41
Cc1ccc2c(-c3ccnc(Nc4ccc5c(c4)OCCO5)n3)c(-c3ccc(C(F)(F)F)cc3)nn2n1	-1.12
COc1cc(/C=N/Nc2ncnc3c2cnn3C(C)C)ccc1O	3.42
Nc1ccc(C#Cc2cncnc2Nc2ccc(OCc3cccc(F)c3)c(Cl)c2)cc1	0.47
ON=C1CCc2cc(-c3nc(C4CCNCC4)[nH]c3-c3ccncc3)ccc21	-0.77
COc1cccc(-n2ncc3c(N/N=C/c4ccc(C)cc4)ncnc32)c1	3.6
CCS(=O)(=O)c1ccc(OC)c(Nc2ncc(-c3cccc(OC)c3)o2)c1	3.32
CC(C)c1ccc2c(c1)NC(=O)/C2=N/Nc1ccc(S(N)(=O)=O)cc1	1.07
Cc1cc(Cl)cc2c1NC(=O)C2=NNc1ccc(S(N)(=O)=O)cc1	1.3
CC(C)c1ccc(Nc2nccc(-c3cnn4ncccc34)n2)cc1	4.64
N#Cc1cccc(Nc2nccc(-c3cnn4ncccc34)n2)c1	5.63
Oc1cccc(-c2nc(-c3ccccc3)[nH]c2-c2ccncc2)c1	6.41
